From PubChem BioAssay AID1458 (National Center for Advancing Translational Sciences (NCATS), 2008)
The campaign covered roughly 210,000 compounds. About 5,900 (2.8%) were called active. Another 5% or so got no clear call; they are omitted. The sample as a whole holds a higher share of actives than the screen did. A number with no mark means an inactive call. The call rests on the fitted dose curve; in most records, active means well fitted activation curve with a large enough effect; inconclusive means small, poorly fitted or top-dose-only effect; inactive means no such curve, though single readings can be large or run the other way.

Test: qHTS Assay for Enhancers of SMN2 Splice Variant Expression; further: nearly all actives have a fitted effect of over 55% in size; on activity change, positive = activation: % of control where 0% means no effect
Conditions: HEK293 SMN2-luciferase splicing reporter, luminescence, 30-36 h; series mostly up to 46.1 µM; activity change, positive = activation: at the top concentration
Description: NIH Chemical Genomics Center [NCGC] NIH Molecular Libraries Probe Production centers Network [MLPCN] MLPCN Grant: R03 MH084179-01 Assay Submitter (PI): Elliot Androphy NCGC Assay Overview: Spinal muscular atrophy (SMA) is caused by insufficient levels of the survival motor neuron protein SMN. The SMN locus on chromosome 5q13 contains two inverted copies of SMN called SMN1 and SMN2 which are 99% identical at the amino acid level. SMN1 is a fully functional protein and SMN2 skips exon 7 90% of the time. Skipping of exon 7 produces non-functional protein product. 10% of the SMN2 protein includes exon 7 and is fully functional. In the SMA disease state, mutations in the SMN1 locus are the cause of the disease state. Because only 10% of SMN2 is of the fully functional form, it is not sufficient to overcome the deficiency produced by the loss of the SMN1 product. A therapy that either increase the amount of SMN2 product made or to increase the inclusion of exon 7 has been proposed for the treatment of SMA. We have designed an assay to identify small molecules that can increase the amount of functional SMN2 product by appending a luciferase reporter gene after the native SMN2 gene, such that inclusion of exon 7 in the expressed product places the luciferase sequence in frame, thus generating functional luciferase enzyme.
NCGC Assay Protocol Summary: This screen utilizes a luciferase reporter gene assay, combining the promoter and splicing based cassettes in tandem with the major portion of the native SMN2 cDNA, and then transfected into HEK293 cells. Compounds that increase luciferase signal presumably enhance expression of the functional SMN2 splice variant. Passaging media contained DMEM w/ glutamax (+phenol red) 10% FCS, 1x pen/strep, 200 ug/ml hygro, 1x sodium pyruvate. Assay media contained DMEM w/ glutamax (-phenol red) 10% FCS, 1x pen strep, 1x pyruvate Sequence, Parameter, Value, Description (1) Cells, […], 2000 cells/well, 1536 TC treated White solid bottom plate (2) Time, 10-12 hours, 37C 5% CO2 (3) Compound, 23 nl, MLSMR Library (4) Control Compound, 23 nL, Sodium butyrate st 4.5mM (final) conc (5) Time, 30-36 hours, 37C 5% CO2 (6) Reagent, 3 ul, One Glo (TM) from Promega (7) Time, 5-15 minutes, Room temp (8) Detector, Viewlux: luminescent read, 60 second integration, high speed 2x binning Keywords: Spinal muscular atrophy, SMA, SMN2, high throughput screening, MLSMR, MLPCN, NIH Roadmap, qHTS and NCGC
Potency means the concentration at half of the fitted maximal effect.

Row | Compound | Potency | activity change, positive = activation
1 | CC(C)Oc1ccc(NC(=O)c2cc3ccccc3o2)cc1 | 2.51 µM (active) | –
2 | N#CC(C#N)=Cc1cc(O)c(O)c([N+](=O)[O-])c1 | – | 8.15%
3 | O=C(Nc1cccc(F)c1)N1CC[C@@]2(CCCN(C(=O)Oc3ccccc3)C2)C1 | – | -46.3%
4 | Cc1ncoc1C(=O)NCCC(c1ccccc1)c1ccccc1 | – | -50.5%
5 | O=C(OCC1O[C@@H](OC(=O)c2cc(O)c(O)c(O)c2)[C@@H](OC(=O)c2cc(O)c(O)c(O)c2)[C@@H](OC(=O)c2cc(O)c(O)c(O)c2)[C@@H]1OC(=O)c1cc(O)c(O)c(O)c1)c1cc(O)c(O)c(O)c1 (stereo not given in full) | – | -42.8%
6 | CC(C)(C)c1ccc(OC(=O)N2CCCCC2)cc1 | 12.6 µM (active) | –
7 | NCC[Se][Se]CCN | – | -13.3% [at 9.22 µM]
8 | c1ccc(Cc2nn3c(Cn4cnc5ccccc54)nnc3s2)cc1 | – | -70.4%
9 | C[N+](C)(C)CCOP(=O)([O-])OC[C@H](O)CO | – | -39.5%
10 | CC(C)(C)C(O)(CCc1ccc(Cl)cc1)Cn1cncn1 (stereo not given) | – | 9.38%
11 | CC(=O)c1c(O)c(C)c(O)c(Cc2c(O)c3c(c(C(=O)/C=C/c4ccccc4)c2O)OC(C)(C)C=C3)c1O | inactive | –
12 | Cn1c(=O)oc2cc(S(=O)(=O)N3CCC(C(=O)Nc4ccc(OC(F)(F)F)cc4)CC3)ccc21 | – | -41.6%
13 | COc1cccc(C(=O)Nc2ccc(-c3cc(C(F)(F)F)nn3-c3ccccc3)cc2)c1 | – | -70.6%
14 | CC(=O)Oc1ccccc1C(=O)Nc1ncc([N+](=O)[O-])s1 | 12.6 µM (active) | –
15 | O=C(Nc1cccc(OC(=O)N2CCCCC2)c1)N1CCOCC1 | – | -21.1%
16 | O=C(OCC(=O)c1cccs1)C1=COCCO1 | 14.1 µM (active) | –
17 | CC(C)=CCC[C@]1(C)[C@@H](CC=C(C)C)C[C@@]2(CC=C(C)C)C(=O)[C@]1(C(=O)C(C)C)C(=O)C(CC=C(C)C)=C2O | – | -64.9%
18 | CO[C@@H]1C[C@@H](C[C@H]2CC[C@H](C)[C@@H]([C@@H](C)C(=O)O)O2)O[C@]2(O[C@](C)([C@H]3CC[C@@](C)(C4OC([C@H]5O[C@@](O)(CO)[C@H](C)C[C@@H]5C)C[C@@H]4C)O3)C[C@H]2C)[C@@H]1C (stereo not given in full) | – | -100%
19 | CCCCCCCCCc1ccc(OCCOCCOCCOCCOCCOCCOCCOCCOCCO)cc1 | – | -96.9%
20 | CC[C@]1([C@H]2O[C@@H]([C@@H]3O[C@](O)(CO)[C@@H](C)C[C@H]3C)C[C@H]2C)CC[C@@H]([C@]2(C)CC[C@@]3(C[C@@H](O)[C@@H](C)[C@@H]([C@H](C)[C@H](OC)[C@H](C)C(=O)O)O3)O2)O1 | – | -29.3% [at 20.6 µM]
